# High-throughput results as filed in PubChem BioAssay.
# Rows were chosen to be rich in hits. Some 2.8% of all compounds tested hit in one or more screens of this group.
# KDM5B inh = KDM5B demethylase inhibition; Q9UGL1; KDM5B demethylase, FDH-coupled NADH fluorescence (FDH is formaldehyde dehydrogenase); Potency, µM (highest dose often 57.7 µM), most hits filed as inhibitors; 220,000 compounds, 2.6% hits; AID 1347165; active = well fitted inhibition curve with a large enough effect; inconclusive = small, poorly fitted or top-dose-only effect; inactive = no such curve, though single readings can be large or run the other way; also: potency is read from the fitted curve at half-maximal effect; 0% is about no effect; nearly all actives have a fitted effect of over 70% in size
#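 Inhibition is measured as reduced NADH fluorescence generation from FDH coupling to formaldehyde release. Truncated KDM5BΔAP at 200 nM final acts on H3K4me3 peptide (12.5 µM in substrate mix) in pH 7.5 HEPES buffer with Tween-20, 30 min, room temperature.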
# IP6K1 inhibitor = inhibitors of human IP6K1. Q92551. IP6K1 kinase, ADP-Glo luminescence, 2 h; stronger effect = lower value. activity change, % (series mostly up to about 58 µM). 140,000 compounds, 0.81% hits; in the data active = activity change below about -25%; also: % is scaled to controls: 0 for no effect and ±100 for the full control effect
# Target sequence (Q92551 whole entry, looked up): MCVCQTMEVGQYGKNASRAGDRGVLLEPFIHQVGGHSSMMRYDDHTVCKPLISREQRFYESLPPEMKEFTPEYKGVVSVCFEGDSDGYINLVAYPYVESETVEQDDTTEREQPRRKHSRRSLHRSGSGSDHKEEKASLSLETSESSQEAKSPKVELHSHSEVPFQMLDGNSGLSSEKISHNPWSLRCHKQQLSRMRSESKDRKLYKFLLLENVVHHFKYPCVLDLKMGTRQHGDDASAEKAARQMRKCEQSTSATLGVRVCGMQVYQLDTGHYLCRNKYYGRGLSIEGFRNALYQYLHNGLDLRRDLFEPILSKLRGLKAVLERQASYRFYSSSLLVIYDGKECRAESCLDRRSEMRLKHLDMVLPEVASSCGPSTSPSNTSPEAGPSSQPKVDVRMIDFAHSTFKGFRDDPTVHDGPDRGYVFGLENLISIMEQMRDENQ
#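 ADP-Glo luminescence measures ADP made by human IP6K1 during a 2 h RT reaction with ATP/IP6 (mix at 1.3 mM/130 uM); top library doses 57.5 and 19.1 uM final.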
# The depositor's hits bear a star; i = inactive; ? = inconclusive; nt = no result shown.
SMILES,KDM5B inh,IP6K1 inhibitor
COc1cc(NC(=O)Nc2cc3c(cc2N2CCCC2)n(C)c(=O)n3C)cc(OC)c1,i,nt
Cn1cccc1C(=O)N1CCc2nc3cc[nH]n3c(=O)c2C1,32µM*,11
C#Cc1cccc(NC(=O)c2n[nH]c(=O)c3ccccc23)c1,i,nt
Cc1cnc(C(=O)N2CCCC(CCc3cccc(F)c3)C2)cn1 (stereo unspecified),i,10
O=C(CSc1n[nH]c(-c2ccccc2F)n1)Nc1ccc(N2CCCCCC2)cc1,i,nt
COc1ccc(/C=C2\N=C(SC)SC2=O)cc1,i,nt
CN(C)C[C@@H]1CN(c2ccccn2)C[C@H]1NC(=O)c1cnco1,32µM*,8
CCn1cc(CN2CCCC(CNS(=O)(=O)c3ccc(OC)cc3)C2)cn1 (stereo unspecified),i,nt
CC(C)Nc1ncnc2c1CN(C1CCCNC1)C(=O)CN2C (stereo unspecified),63µM*,-2
CC(C)c1noc(-c2cccn3c(CNC(=O)c4ccc(Cl)cc4)nnc23)n1,25µM*,5
Cc1cccn2c(CNC(=O)CCc3cc4n(n3)CCCNC4)cnc12,25µM*,-7
COc1ccc(-c2nc(-c3c(C)noc3C)cc3c2cc(C)n3C)cn1,35µM*,-21
COc1cc(C)c2c(c1C)C[C@H](C(C)C(=O)NCc1ccco1)CC2 (stereo partly specified),35µM*,14
COC(=O)c1cc(C(C)C)sc1NC(=O)Cc1c(Cl)cccc1Cl,i,nt
O=C1CC(O)=C(Br)O1,i,nt
O=C(Nc1cccc(F)c1)N1C[C@@H]2C[C@H](C1)c1ccc(-c3cccc(C(F)(F)F)c3)c(=O)n1C2,28µM*,10
COc1ccc(NC(=O)N2CCCC(Cn3cnc4cccnc43)C2)c(C)c1 (stereo unspecified),i,3
CN(CCC#N)C(=O)Cn1nc(C(=O)O)c2ccccc2c1=O,i,nt
CCc1nc2c(=O)n(CC(=O)N3CCN(c4cccc(C)c4C)CC3)nc(C)c2s1,i,30
CCOc1cc(S(=O)(=O)NC2CC(C)(C)NC(C)(C)C2)c(OCC)cc1C,i,nt
Cc1nc2cnccn2c1C(=O)NCc1cccc(C(F)(F)F)c1,nt,4
CC(C)c1noc(-c2cccn3c(CNC(=O)c4c(F)cccc4F)nnc23)n1,28µM*,10
O=C(Cn1ccn2nc(-c3ccccc3)c(CO)c2c1=O)NCCc1ccc(Cl)cc1,28µM*,0
Cc1cccc(NC(=O)N2CCc3c(c4cc(F)ccc4n3C)C2)c1,32µM*,0
Cc1ccc(Cn2cc(-c3ccncc3)cc2C(=O)NCC2CC2)cc1,35µM*,0
SMILES,KDM5B inh,IP6K1 inhibitor
COc1ccc(N2CCN(CC(O)COc3cc(C)cc(C)c3)CC2)cc1 (stereo unspecified),i,nt
Cc1cc2ccccc2n1CCNC(=O)c1cccc([N+](=O)[O-])c1,i,nt
C[S+](=O)([O-])N1CC2(Cc3ccccc31)CN(C(=O)c1cccc(Cl)c1)C2,i,-3
CN(CCCNC(=O)c1cnc2ccccc2n1)S(C)(=O)=O,i,nt
COC[C@@H]1CN(Cc2ccccn2)C[C@H]1C(=O)NC1CC1,i,18
CN1CCc2c([nH]c3ccccc23)C12CCN(C(=O)c1cccnc1)CC2,i,-2
CC(=O)N1CCN(c2nc3ncccc3o2)CC1,32µM*,-1
Cc1ccc2c(c1)N(CCCC(=O)N1CCC(C)(c3noc(-c4ccccc4)n3)CC1)C(=O)CO2,nt,27
CN(Cc1ccc(F)cc1)c1ccc2ncc(Nc3ccc4c(c3)OCCO4)n2n1,?,-21
Cc1cccc(C)c1NC(=O)CSc1nnc(Cc2ccccc2)n1-n1cccc1,i,nt
COc1ccccc1-c1ccc2c(n1)CN(Cc1ccccc1C)C(=O)CO2,?,5
CN(C)C(=O)CCC[C@@H]1[C@H]2CCCN3CCC[C@@H](CN1C)[C@@H]23,i,6
Cc1noc(C)c1[S+](=O)([O-])N1CCC2(CC1)CC(=O)c1ccccc1O2,20µM*,11
CN(CCC(O)c1ccccc1)C(=O)c1ccc2oc(-c3cccc(F)c3)nc2c1 (stereo unspecified),22µM*,1
Cc1ccccc1OCC(=O)N1CCC(c2nc3ccccc3s2)CC1,i,-15
CCNc1ncc(C(=O)N[C@H](c2cccs2)C2CC(O)C2)cn1 (stereo partly specified),22µM*,13
OCc1ccc(-c2cc3c(ccn3Cc3cccnc3)c(C3=CCOCC3)n2)cc1,?,-17
COc1ccc(-c2c(C)oc3cc(OC(C)=O)ccc3c2=O)cc1OC,i,nt
COc1cccc(NC(=O)CN2CCCN(S(=O)(=O)c3ccc(Br)cc3)CC2)c1,?,-19
C=CCOc1c(OC)ccc2c1CN(C1CCCC1)C(=O)CCN2CC(O)COc1ccc(OC)cc1 (stereo unspecified),nt,8
Cc1c(-c2ccccc2F)[nH]c2ccc(CNS(=O)(=O)C3CC3)cc12,28µM*,33
CC(C)(C)C(=O)CSc1nccc(C(F)(F)F)n1,i,nt
O=C(NCCc1ccc(Cl)cc1)c1ccc2nnc(-c3ccc(OC(F)(F)F)cc3)n2c1,nt,-2
O=C(NCCc1ccccc1F)c1nc2cccnc2n(CCc2ccccc2)c1=O,nt,-4
Cc1ccc(-c2ccc3nnc(CNC(=O)COc4ccccc4)n3n2)cc1,35µM*,-4
SMILES,KDM5B inh,IP6K1 inhibitor
O=C(NCc1cccnc1)c1nc(-c2ccc(Cl)cc2)c2ccccn12,28µM*,15
CC(C)NC(=O)c1nc(-c2cccc(F)c2)c2cnccn12,32µM*,13
O=C(N[C@H]1CCN2C(=O)c3cc(-c4ccc(Cl)cc4)ccc3NC(=O)[C@H]12)C1CCCC1,25µM*,5
CN1CCN(C(=O)c2cc(-c3ccc(F)cc3)nc3c2cnn3C)CC1,nt,25
O=C(O)CCC(=O)N[C@H]1CCN2C(=O)c3cc(/C=C/c4ccccc4)ccc3NC(=O)[C@H]12,40µM*,-9
Cc1nn(Cc2ccccc2)c(C)c1[C@@H]1C=C[C@@H](NC(=O)c2ccco2)C1,?,-3
CCc1noc(-c2ccn3c(CNC(=O)Cc4ccccc4Cl)nnc3c2)n1,16µM*,25
CC(C)c1ccc(C2=NN(c3ccccc3)C(=O)CC2)cc1,i,nt
CCCCN(C)C(=O)Cn1nc(C)c2sc(-c3ccccc3)nc2c1=O,28µM*,9
CCC(CC)C(=O)N[C@H]1CCN2C(=O)c3cc(-c4cccs4)ccc3NC(=O)[C@@H]2C1,?,8
CC(O)CN1CC2(CCC1=O)CCN(C(=O)c1ccnn1C)CC2 (stereo unspecified),i,9
COc1ccc(-c2ccc(C(=O)NCCc3ccccc3)c(Cl)c2)nn1,nt,0
CC(=O)N1CCN(S(=O)(=O)c2cccc(C(=O)N(C)Cc3ccccc3N3CCCC3)c2)CC1,i,nt
C#CCNC(=O)c1nn(C)c2nc(-c3ccccc3OC)ccc12,nt,2
Cn1c(=O)c2c(ncn2CCC(=O)NC2CCCCC2)n(C)c1=O,i,nt
CC(C)(C)C(=O)N1CCC(C(=O)N2CCC(c3nc4ncccc4[nH]3)CC2)C1 (stereo unspecified),nt,-2
Cc1ccc(C)c(C(O)Cn2ccn3nc(-c4cccc(Br)c4)cc3c2=O)c1 (stereo unspecified),32µM*,-4
FC(F)(F)Oc1ccc(Nc2cnc3ccc(N4CCOCC4)nn23)cc1,?,-17
